From PubChem BioAssay (Tox21)
The source made the active and inactive calls. Calls come from the whole dose curve; as a rule, active = well fitted activation curve with a large enough effect in the repeat runs; inconclusive = weak or mixed curves; inactive = flat fitted curve, though single readings scatter.

test: Caspase-3/7 induction in CHO-K1 cells by small molecules, qHTS assay (AID 1346980); details: CHO-K1 caspase-3/7 induction, Caspase-Glo luminescence, 17 h; series mostly up to 92.4 µM; caspase-3/7 activation: at the top concentration; note: nearly all actives have a fitted effect of over 15% in size
Source text: National Center for Advancing Translational Sciences [NCATS]
NIH Chemical Genomics Center [NCGC]
U.S. Environmental Protection Agency [EPA]
National Institutes of Environmental Health Sciences [NIEHS]
National Toxicology Program [NTP]
Apoptosis is a process of programmed cell death and plays a central role in the development of multicellular organisms. It is a highly regulated process and induces cell death by activating caspases, which are the members of cysteine aspartic acid-specific protease (caspase) family. Caspases involved in apoptosis are classified by their mechanism of action as initiator caspases (caspase-2, -8, -9 and -10) and executioner caspases (caspase-3, -6, and -7). Inhibition of apoptosis results in number of cancers, autoimmune diseases, inflammatory diseases and viral infection. To identify small molecule compounds that induce apoptosis, a homogeneous, luminescent Caspase-Glo 3/7 assay was used. Wild type CHO-K1 cells were used to screen Tox21 libraries for identifying caspase-3/7 activity inducers.
CHO-K1 cells were dispensed at 1,500 per well in 5uL of culture medium into white solid bottom 1536-well plates (Corning Life Sciences, Corning, NY) using a Multidrop Combi (Thermo Scientific, Waltham, MA) dispenser. The assay plates were incubated at 37 C and 5% CO2 for 5hr, and then 23nL of compounds dissolved in DMSO and positive control were transferred using a Pintool station (Wako, San Diego, CA). The assay plates were incubated at 37C and 5% CO2 for 17hr. For caspase-3/7 activity read, 4uL of Caspase-Glo 3/7 reagent (Promega Corporation, Madison, WI) was added to each well of the assay plates using Flying Reagent Dispenser (FRD, Aurora Discovery, San Diego, CA) and incubated the assay plates at room temperature for 30min. The luminescence signal was quantified using a ViewLux plate reader (Perkin Elmer, Shelton, CT).
% is set by controls: 0 for no effect and ±100 for the full control effect.

Compound | caspase-3/7 activation | outcome
CCCCCCCC(=O)Cl | -2.47% (inactive) | 
CC(C)(N)Cc1ccc(Cl)cc1 | -1.24% [at 42.5 µM] (inactive) | 
CC(C)(C1CCC(O)CC1)C1CCC(O)CC1 (stereo not given) | 1.63% (inactive) | 
CCOC(=O)N(C)N=O | 0.424% (inactive) | 
CCCOC(=O)Cc1ccc(OCC(=O)N(CC)CC)c(OC)c1 | -0.145% [at 42.5 µM] (inactive) | 
CC(Cc1ccccc1)NCCn1cnc2c1c(=O)n(C)c(=O)n2C (stereo not given) | -1.06% (inactive) | 
CCCCCCC1CCOC1=O (stereo not given) | 0.035% (inactive) | 
CCCN1CCC[C@@H]2Cc3[nH]ncc3C[C@H]21 | 0.315% [at 42.5 µM] (inactive) | 
Cc1ccc(S(=O)(=O)N[C@@H](CCCCN)C(=O)CCl)cc1 | -2.2% [at 42.5 µM] (inactive) | 
C[C@]12C=CC(=O)C=C1CC[C@@H]1[C@@H]2CC[C@@]2(C)[C@H]1CC[C@]2(C)O | 1.28% [at 42.5 µM] (inactive) | 
CC#Cc1cc(C)nc(Nc2ccccc2)n1 | -0.413% (inactive) | 
C=CCN1CC[C@]23CCCC[C@H]2[C@H]1Cc1ccc(O)cc13 | 1.6% [at 42.5 µM] (inactive) | 
O=C(O)CBr | 2.3% (inactive) | 
C/C=C/CC#N | 0.985% (inactive) | 
CCOC(=O)CC(SP(=S)(OC)OC)C(=O)OCC (stereo not given) |  | inactive
CC(C)(C)C(=O)C(Cl)Cl | 0.383% (inactive) | 
CNC(=O)Oc1cc(C)c(N(C)C)c(C)c1 | -1.37% (inactive) | 
C#CCOC(=O)/C=C(C)/C=C/CC(C)CCCC(C)C (stereo not given) | -1.07% (inactive) | 
C=C(Cl)CCl | 1.16% (inactive) | 
Cc1cccc2sc3nncn3c12 | 0.203% (inactive) | 

Compound | caspase-3/7 activation | outcome
Oc1ccc2c3c1O[C@H]1[C@@H](O)C=C[C@H]4[C@@H](C2)NCC[C@@]341 | -1.43% (inactive) | 
BrCc1ccc(Br)cc1 | -1.45% (inactive) | 
NNC(N)=O | 2.48% (inactive) | 
CCOC(=O)COc1ccc(Cl)cc1Cl | -0.776% (inactive) | 
CC(C)(N)Cc1ccccc1Cl | -1.97% [at 42.5 µM] (inactive) | 
COC(=O)[C@@H](N)CCCN/C(N)=N/[N+](=O)[O-] | 0.614% [at 42.5 µM] (inactive) | 
Brc1c(Br)c(Br)c(Br)c(Br)c1Br | -0.0086% [at 8.39 µM] (inactive) | 
CN1COCN(Cc2cnc(Cl)s2)/C1=N\[N+](=O)[O-] | 0.0894% (inactive) | 
O=C(Cl)c1ccccc1 | 0.388% (inactive) | 
O=C(Cl)C(Cl)Cl | 1.36% (inactive) | 
C=C1CC[C@@]2(O)[C@H]3Cc4ccc(O)c5c4[C@@]2(CCN3CC2CC2)[C@H]1O5 | -0.516% [at 42.5 µM] (inactive) | 
CC[C@H](O)C(C[C@H](C)N(C)C)(c1ccccc1)c1ccccc1 | -0.719% (inactive) | 
COC(=O)c1ccccc1CS(=O)(=O)NC(=O)Nc1nc(OC)cc(OC)n1 | 0.529% (inactive) | 
O=c1[nH]c2ccccc2o1 | 1.06% (inactive) | 
BrCC1CO1 (stereo not given) | 0.9% (inactive) | 
COc1cccc(C=O)c1 | -0.341% (inactive) | 
CCCCCCCCBr | 0.549% (inactive) | 
ClCCCCl | 4.12% (inactive) | 
CCN[C@@H](C)Cc1cccc(C(F)(F)F)c1 | -0.018% [at 42.5 µM] (inactive) | 
N#CN=C1SCCN1Cc1ccc(Cl)nc1 | -1.59% (inactive) | 
